Shown are actives, neighbours in structure and some others; about 1.6% of the full set was active somewhere.
PREPL inh: human PREPL enzyme inhibition | Q4J6C6 | recombinant PREPL, fluorescence polarization activity-based probe | inhibition, % at 5.96 µM | 320,000 compounds, 0.68% hits | AID 2751
Fam108B inh: blocks mouse Fam108B hydrolase in RBBP9 counter-screen | inhibition, % at 9.51 µM | 300,000 compounds, 0.33% hits | AID 1947 | recombinant Fam108B, FP-Rh probe fluorescence polarization;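 active means inhibition above the screen mean inhibition plus 3 SD, computed separately per campaign, cut at about 18% in these data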;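 further: inhibitors lower polarization as less probe binds the enzyme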
LYPLA2 counter: blocks human lysophospholipase 2, a PME1 counter-screen. 320,000 compounds, 0.38% hits. inhibition, % at 5.9 µM. AID 2177. O95372. recombinant LYPLA2, FP-Rh probe fluorescence polarization;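 active means inhibition above the screen-wide mean plus 3 SD, limit set per campaign, cut at about 26% in these data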
Target sequence (O95372 whole entry, looked up): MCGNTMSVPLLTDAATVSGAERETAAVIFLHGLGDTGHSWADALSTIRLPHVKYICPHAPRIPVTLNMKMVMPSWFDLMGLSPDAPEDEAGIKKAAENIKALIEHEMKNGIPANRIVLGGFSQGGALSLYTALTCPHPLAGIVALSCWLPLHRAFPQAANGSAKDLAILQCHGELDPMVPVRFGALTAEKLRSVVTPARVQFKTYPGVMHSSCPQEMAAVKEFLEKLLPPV
LYPLA1 counter: LYPLA1 (human) inhibition in PME1 counter-screen. recombinant LYPLA1, FP-Rh probe fluorescence polarization. inhibition, % at 5.9 µM. AID 2174. O75608. 320,000 compounds, 0.16% hits;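 active means inhibition above the mean of all tested compounds plus 3 SD, set per campaign, cut at about 14% in these data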;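 further: inhibitors block serine hydrolase probe labeling of LYPLA1 so polarization falls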
MEX-5 binding: C. elegans MEX-5 TCR-2 RNA binding activity; MEX-5/FITC-TCR2 RNA binding, fluorescence polarization; active compounds read low; activity score (negative = inhibition of binding), % at 10 µM; 300,000 compounds, 0.38% hits; AID 1832;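 active means inhibition past about -25% in most replicates, and total fluorescence under double the plate's negative control median, limit read from the data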
PME-1 inh: PME-1 (human) inhibition | Q9Y570 | AID 2130 | recombinant PME-1, FP-Rh probe fluorescence polarization | 320,000 compounds, 0.53% hits | inhibition, % at 5.9 µM;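 active means inhibition above the campaign mean of all compounds plus 3 SD, cut at about 26% in these data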;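 further: competitive labeling of PME-1 active site by serine hydrolase directed probe; inhibitors block probe labeling so polarization falls and inhibition rises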
Target sequence (Q9Y570 whole entry, looked up): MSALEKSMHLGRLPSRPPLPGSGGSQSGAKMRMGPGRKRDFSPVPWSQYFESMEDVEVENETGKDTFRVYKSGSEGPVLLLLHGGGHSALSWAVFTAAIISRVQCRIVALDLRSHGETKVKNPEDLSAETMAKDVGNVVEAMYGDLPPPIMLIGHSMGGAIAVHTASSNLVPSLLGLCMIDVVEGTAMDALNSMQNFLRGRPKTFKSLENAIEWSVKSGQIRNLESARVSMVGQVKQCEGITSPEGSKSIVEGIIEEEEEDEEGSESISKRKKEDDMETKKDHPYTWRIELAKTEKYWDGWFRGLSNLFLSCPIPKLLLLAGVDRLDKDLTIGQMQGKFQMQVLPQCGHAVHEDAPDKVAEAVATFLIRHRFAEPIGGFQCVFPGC
PREPL inh cf: human PREPL inhibition, confirmation; shares compounds with PREPL inh; recombinant PREPL, fluorescence polarization activity probe; inhibition, % at 5.96 µM; 2,000 compounds, 67% hits; AID 2803
Hits are given with their value; . = inactive; / = no result shown; ! = not confirmed by another sample. Unless noted, no stated cut-off is given here; in the data, active means inhibition above about 43%; inactive means the rest.

SMILES	PREPL inh	Fam108B inh	LYPLA2 counter	LYPLA1 counter	MEX-5 binding	PME-1 inh	PREPL inh cf
C=CCNCC(=O)Nc1ccccc1SCC(=O)Nc1ccsc1C(=O)OC	.	.	.	.	.	.	/
c1ccc(-c2noc(C3CCC3)n2)nc1	.	.	.	.	.	.	/
Cc1cccc(C(=O)O/N=C/c2c(N3CCOCC3)n(C)c3ccccc23)c1	.	.	.	.	.	.	/
Fc1ccc(CNc2ccc(N3CCN(Cc4ccccc4)CC3)cc2)cc1	45.6	.	.	.	.	.	.
O=c1nc(/C=C/c2cccn2-c2ccc([N+](=O)[O-])cc2)cc(C(F)(F)F)[nH]1	.	.	.	.	.	.	/
Clc1ccc(OCc2nn3c(C4CCCCC4)nnc3s2)cc1	46	.	.	.	.	.	.
CCN(CC)C(=O)/C(=C\c1ccc2c(c1)OCO2)NC(=O)c1ccc(Br)cc1	.	.	.	.	.	.	/
CN(C(=O)COc1ccc(Cl)cc1Br)C1CCCCC1	.	.	.	.	.	.	/
O=C(COC(=O)CCC1CCCCC1)Nc1ccc(OC(F)F)cc1	.	.	.	.	.	.	/
O=C(c1cc(COc2ccc(F)cc2Cl)on1)N1CCCC(OCc2cccnc2)C1 (stereo not drawn)	.	.	.	.	.	.	/
C#CCOCCOCCOCCNc1nc(N2CCN(C(=O)CCCCCCCCCCNC(=O)[C@H](CCCCN)n3cc(CCO)nn3)CC2)nc(N2CCN(C(=O)CCCCCCCCCCNC(=O)[C@H](CCCCN)n3cc(CCO)nn3)CC2)n1	57.6	.	.	.	/	.	46.7
CN(C)CCCN1c2ccccc2Sc2ccc(Cl)cc21	45!	.	.	.	.	.	45
CCN(CC)C(=O)CSc1nc2cc3c(cc2c(=O)n1Cc1ccc2c(c1)OCO2)OCO3	.	.	.	.	.	.	/
CCCCC1=CC2=CC(=O)C(C)(OC(=O)CC)C(=O)C2=CN1CCc1c[nH]c2ccccc12 (stereo not drawn)	.	.	.	.	.	.	/
COc1cccc(NC(=O)C2CCCN2C(=O)Nc2ccccc2F)c1 (stereo not drawn)	.	.	.	.	.	.	/
CN(C)c1ccc(C(CNC(=O)c2ccc(-c3ccccc3)cc2)N2CCOCC2)cc1 (stereo not drawn)	47	.	.	.	.	.	65
CC(=O)NC1=C(Nc2ccc(N(C)C)cc2)C(=O)c2ccccc2C1=O	49	.	.	.	.	.	.
Cc1ccc2c(c1)c1c3n2CCCNC3CCC1 (stereo not drawn)	45	.	.	.	.	.	44
COc1cccc(CNC(=O)c2cc(COc3c(F)cccc3F)on2)c1	50	.	.	.	.	.	.
Cc1ccc(CN2CCSc3ccc(C(=O)NCC4CCCO4)cc32)cc1 (stereo not drawn)	43	.	.	.	.	.	.
CCCCn1c(CN2CCN(c3cccc(Cl)c3)CC2)nc2c1c(=O)[nH]c(=O)n2C	.	.	.	.	.	.	/
O=C(N/N=C/c1ccc(N2CCOCC2)c([N+](=O)[O-])c1)c1ccc(F)cc1	.	.	.	.	.	.	/
C[C@H]1CN([C@@H](C)CO)C(=O)Cc2cc(NC(=O)C3CC3)ccc2O[C@H]1CN(C)Cc1ccc(Oc2ccccc2)cc1	.	/	/	/	/	/	/
Cc1ccc(Nc2nc(N)nc(CSC(=S)N3CCN(c4ccccc4)CC3)n2)cc1	63.9	.	.	.	.	.	.
C#CCOCCOCCOCCNc1nc(N2CCN(C(=O)CCCCCCCCCCNC(=O)Cn3cc(CCCCCN)nn3)CC2)nc(N2CCN(C(=O)CCCCCCCCCCNC(=O)[C@H](CO)n3cc(CCCCCN)nn3)CC2)n1	67.6	.	.	.	/	.	60.0
SMILES	PREPL inh	Fam108B inh	LYPLA2 counter	LYPLA1 counter	MEX-5 binding	PME-1 inh	PREPL inh cf
O=C(C1CCN(S(=O)(=O)c2ccccc2)CC1)N1CCN(c2ccccc2)CC1	.	.	.	.	.	.	/
CN(C)CCCNc1cc(C(C)(C)C)nc2c(-c3ccc(Cl)cc3)cnn12	52.3	.	.	.	.	.	48.6
CN(C)c1nc(-c2ccccn2)nnc1-c1ccccc1	52	.	.	.	.	.	79
COc1cccc(C2CC(c3ccc(C)cc3)Nc3nc(N)nn32)c1 (stereo not drawn)	48.9	.	.	.	.	.	50.7
Cn1c(=O)[nH]c(=O)c2c1nc(CN1CCN(c3cccc(Cl)c3)CC1)n2CCN1CCOCC1	46.3	.	.	.	/	.	.
COc1ccc(-n2nc3c(N4CCC(C(=O)NCc5ccccc5C)CC4)nnc(C)c3c2C)cc1	.	.	.	.	.	.	/
Cc1cccn2c(Nc3ccccc3)c(-c3ccccn3)nc12	.	.	.	.	.	.	/
CSCC(=O)N1CCCC(N2CCN(c3cccc(C(F)(F)F)c3)CC2)C1 (stereo not drawn)	.	.	.	.	.	.	/
C#CCOCCOCCOCCNc1nc(N2CCN(C(=O)CCCCCCCCCCNC(=O)[C@H](CCCCN)n3cc(C)nn3)CC2)nc(N2CCN(C(=O)CCCCCCCCCCNC(=O)[C@@H]([C@H](C)CC)n3cc(CCCCCN)nn3)CC2)n1	51.8	.	.	.	/	.	44.6
COC(=O)c1ccccc1OCCOCCOc1cccc2ccc(C)nc12	49	.	.	.	.	.	.
Cc1ccc2c(c1)C(=O)N(CCCCO)C2=O	.	.	.	.	.	.	/
CN(C)CCCNS(=O)(=O)c1ccc(N2CCN(Cc3ccc4c(c3)OCO4)CC2)c([N+](=O)[O-])c1	.	.	.	.	.	.	/
O=C1/C(=C/c2cccc(Cl)c2)SC(=S)N1CCC(=O)N1CCCCC1CCO (stereo not drawn)	45	.	.	.	.	.	44
O=C(c1cc2ccccc2oc1=O)N(Cc1cccs1)CC1CCCO1 (stereo not drawn)	.	.	.	.	.	.	/
O=C(NCCc1c[nH]c2ccccc12)C(=O)NCC(c1ccco1)N1CCN(c2ccc(F)cc2)CC1 (stereo not drawn)	.	.	.	.	.	.	/
COc1ccc2[nH]c(C)c(C(=O)CN3CCN(C/C=C/c4ccccc4)CC3)c2c1	44	.	.	.	.	.	.

Assay outcomes as filed in PubChem BioAssay.
